Screening data as filed in PubChem BioAssay.
The list is not random: actives were taken first. Their share in the collection is about 1.9%.
Yeast superoxide: reduction of superoxide in aged yeast, primary screen, HTS | S. cerevisiae aged cells, superoxide DHE fluorescence; hits give low values | superoxide response (% of plate mean), % at 10 µM | 330,000 tested, 0.18% active | AID 2690, 2010;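 active = superoxide response under a set limit, about three screen SD below normal, cut at about 65% in these data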;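 also: yeast aged for seven days with compound at 30 °C before DHE staining; 100% = average MFI of all compound-treated wells on the plate with controls excluded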
LANA-H2A inh: blockers of LANA interaction with H2A/H2B – biochemical, FP readout, HTS, primary screen; Protein LANA1 (Human herpesvirus 8 type P (isolate GK18)), Q9QR71; cell-free LANA-H2A/H2B peptide, fluorescence polarization; inhibition, % (concentration not given with the values); 320,000 tested, 0.6% active; in the data active = inhibition mostly above about 10%, no sharp cut-off; inactive = mostly below about 6.7%
Target sequence (Q9QR71 whole entry, looked up): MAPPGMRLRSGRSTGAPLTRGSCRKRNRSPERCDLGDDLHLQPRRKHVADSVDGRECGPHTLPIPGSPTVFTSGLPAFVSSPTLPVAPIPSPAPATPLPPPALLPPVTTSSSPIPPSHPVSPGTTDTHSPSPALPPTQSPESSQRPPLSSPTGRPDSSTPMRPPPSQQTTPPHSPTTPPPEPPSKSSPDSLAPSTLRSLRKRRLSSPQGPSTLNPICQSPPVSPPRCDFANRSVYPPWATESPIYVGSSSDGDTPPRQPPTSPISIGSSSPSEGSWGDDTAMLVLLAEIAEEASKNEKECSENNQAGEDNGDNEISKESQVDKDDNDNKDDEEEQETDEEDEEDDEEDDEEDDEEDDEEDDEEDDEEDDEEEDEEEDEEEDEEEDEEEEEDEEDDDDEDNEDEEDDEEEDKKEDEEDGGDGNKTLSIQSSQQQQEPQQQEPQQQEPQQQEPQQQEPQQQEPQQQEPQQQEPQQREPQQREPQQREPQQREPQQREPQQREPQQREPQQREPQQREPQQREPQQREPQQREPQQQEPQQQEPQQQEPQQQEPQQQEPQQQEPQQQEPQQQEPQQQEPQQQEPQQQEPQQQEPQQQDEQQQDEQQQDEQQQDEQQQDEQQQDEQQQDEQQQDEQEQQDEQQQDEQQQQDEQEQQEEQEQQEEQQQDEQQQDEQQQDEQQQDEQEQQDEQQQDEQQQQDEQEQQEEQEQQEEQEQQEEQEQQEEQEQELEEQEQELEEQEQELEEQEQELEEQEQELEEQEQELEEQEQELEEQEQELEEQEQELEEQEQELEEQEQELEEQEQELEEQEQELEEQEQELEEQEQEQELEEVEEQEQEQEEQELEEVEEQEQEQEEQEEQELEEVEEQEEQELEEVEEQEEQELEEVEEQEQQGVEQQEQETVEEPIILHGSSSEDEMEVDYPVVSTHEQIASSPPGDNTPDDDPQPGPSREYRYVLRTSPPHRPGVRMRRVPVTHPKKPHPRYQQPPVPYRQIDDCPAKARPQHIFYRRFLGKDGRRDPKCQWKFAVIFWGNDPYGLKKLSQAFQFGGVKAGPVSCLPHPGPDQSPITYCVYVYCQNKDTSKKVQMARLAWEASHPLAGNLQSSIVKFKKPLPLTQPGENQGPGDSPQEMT
Bcl-xL primary: inhibitors of human Bcl-xL, primary screen, biochemical, fluorescence polarization, HTS; AID 2129, 2009; GST-Bcl-xL / FITC-Bim BH3 peptide fluorescence polarization; 320,000 tested, 0.7% active; inhibition, % at 10.9 µM;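 active = inhibition above the mean of all tested compounds plus 3 SD, cutoff set per campaign, cut at about 30% in these data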;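 also: 0% = DMSO wells and 100% = unlabeled Bim-BH3 peptide competitor; inhibitors lower millipolarization by displacing the labeled peptide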
MCL1-BIM inh: inhibitors of MCL1 binding to BIM-BH3, primary screen, biochemical, fluorescence polarization. inhibition, % at 10.9 µM. Induced myeloid leukemia cell differentiation protein Mcl-1 (Homo sapiens), Q07820. GST-MCL1 / FITC-Bim-BH3 fluorescence polarization. 320,000 tested, 0.68% active;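 active = inhibition above the mean inhibition of all tested compounds plus 3 SD, set per campaign, cut at about 40% in these data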;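 also: 0% = DMSO wells and 100% = unlabeled Bim-BH3 peptide control; higher means more loss of mP so more displacement of Bim peptide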
MEX-5 binding: MEX-5 zinc finger RNA-binding disruptors – biochemical, C. elegans, fluorescence polarization, MLPCN library, primary screen | AID 1832, 2009 | 300,000 tested, 0.38% active | MEX-5/FITC-TCR2 RNA binding; hits give low values | activity score (negative = inhibition of binding), % at 10 µM;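 active = inhibition past about -25% in most replicates, and total fluorescence under double the plate's negative control median, limit read from the data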;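 also: 0% = DMSO and -100% = 5 µM competing unlabeled TCR2 RNA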
GLD-1 RNA inh: GLD-1/TGE RNA complex disruptors, primary screen, biochemical, fluorescence polarization | Female germline-specific tumor suppressor gld-1 (Caenorhabditis elegans), Q17339 | 320,000 tested, 0.44% active | inhibition, % at 5.96 µM | purified GLD-1 + fluorescein TGE RNA;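 active = percent inhibition above a per-plate cutoff, the plate mean of test compounds plus 3 SD, cut at about 30% in these data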;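 also: 0% = DMSO wells with GLD-1 and probe and 100% = wells lacking GLD-1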
CR mimetic CP: superoxide lowering in aged yeast cells, confirmation, cherry picked compounds; superoxide response (% of plate), % at 10 µM; 850 tested, 1% active; shares compounds with Yeast superoxide; S. cerevisiae aging, superoxide DHE fluorescence; hits give low values;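 active = superoxide signal below 65% of the plate average of sample wells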;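 also: cells aged with compound for 7 days at 30 degrees C before staining; 100% equals mean DHE fluorescence of all compound wells on the plate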
DHE fluor count: DHE quenching or ROS scavenging interference in aged yeast, artefact control for yeast caloric restriction mimetic project, S. cerevisiae BY4741, flow cytometry; shares compounds with Yeast superoxide; DHE fluorescence; hits give low values; fluorescence response, % at 10 µM; 850 tested, under 10 active; AID 435000, 2010;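 active = fluorescence response below 15%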;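 also: percent of the mean fluorescence averaged over all compound wells on the plate; lower means stronger quenching of DHE signal or ROS scavenging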
* = called active by the depositor; x = no result given.

SMILES | Yeast superoxide | LANA-H2A inh | Bcl-xL primary | MCL1-BIM inh | MEX-5 binding | GLD-1 RNA inh | CR mimetic CP | DHE fluor count
O=C(Nc1ccccc1C(=O)N/N=C/c1ccco1)c1ccccc1 | 90 | -1 | 7 | 8 | -3 | 7 | x | x
O=C(NCc1ccc2[nH]c3c(c2c1)CCCC3)c1ccc(S(=O)(=O)N2CCOCC2)cc1 | 103 | -2 | 3 | -4 | 2 | 5 | x | x
C=C(C)CNC(=S)NNC(=O)CCn1c2ccccc2c2ccccc21 | 104 | -1 | 2 | 7 | -1 | 3 | 104 | 91
Cn1c(=O)[nH]c(=O)c2c1nc(N1CCCCC1)n2CC(O)COc1ccccc1 (stereo unspecified) | 100 | 0 | 6 | 4 | 0 | -17 | x | x
C=CCN1C(=O)/C(=C2/Sc3ccc(OC)cc3N2C)SC1=Nc1ccccc1 | 100 | 0 | 6 | 2 | -1 | 1 | x | x
Cc1ccccc1NC(=O)CSc1nnnn1C | 60* | 1 | 1 | 2 | 0 | 1 | 101 | 94
O=C(CCn1cnc2ccccc21)N/N=C/c1ccccc1O | 87 | -3 | 0 | 7 | -1 | 5 | x | x
Cc1c(C=O)c(=O)n(-c2ccccc2)n1C | 101 | 5 | -1 | 2 | 0 | 0 | x | x
C[C@H]1COC(=O)[C@@H](Cc2ccc(F)cc2)C/C=C\C[C@@H](CC(=O)N[C@@H](CO)Cc2ccccc2)C(=O)N1 | 80 | 3 | x | x | x | 6 | x | x
COc1cc(SC)ccc1C(=O)N1CCN(c2ccccc2)CC1 | 94 | 4 | 2 | 1 | 1 | 7 | 102 | 99
O=C(N/N=C/c1ccc(F)cc1)c1cc(-c2ccc3c(c2)OCO3)n[nH]1 | 64* | 8 | 2 | 3 | 2 | 2 | 105 | 94
O=C(CN1CCN(c2ccccc2F)CC1)c1ccc2cc[nH]c2c1 | 63* | 5 | 6 | 2 | 1 | 2 | 96 | 88
COc1ccc(NC(=O)c2c(-c3c(Cl)cccc3Cl)noc2C)c(OC)c1 | 106 | -1 | -12 | -15 | 2 | 4 | x | x
Cc1cc(C)c2nc(-c3ccccn3)cc(C(=O)Nc3ccc(S(=O)(=O)Nc4cc(C)on4)cc3)c2c1 | 95 | 4 | 8 | 9 | 1 | 6 | x | x
COc1ccc(Cl)cc1C(=O)OCC(=O)N(CC(C)C)c1c(N)n(Cc2ccccc2)c(=O)[nH]c1=O | 102 | 1 | -2 | -7 | -1 | 1 | x | x
O=C(Nc1ccc(F)c(F)c1)c1ccc(F)c(S(=O)(=O)N2CCOCC2)c1 | 56* | -6 | 6 | 8 | 1 | 3 | 120 | 110
COc1cc(Cl)c(C)cc1NC(=O)c1ccc(S(C)(=O)=O)cc1 | 88 | -1 | -2 | 1 | 0 | 3 | x | x
Cc1ccc(S(=O)(=O)c2c(N)n(CCCN(C)C)c3nc4ccccc4nc23)cc1 | 100 | 1 | 6 | 10 | 0 | 1 | x | x
COc1ccc(C(C)(C)C)cc1NC(=O)COC(=O)CN1C(=O)NC2(CCCCC2C)C1=O (stereo unspecified) | 93 | -5 | x | x | x | 7 | x | x
Cc1cc(C(=O)COC(=O)/C=C/c2ccco2)c(C)n1C | 117 | 1 | x | x | x | -1 | x | x
CC(=O)C[C@@H](O)CC(=O)[C@@H]1OC(=O)[C@H](C)C/C=C\Cc2ccccc21 | 119 | 6 | x | x | x | 3 | x | x
O=C(NCC(=O)N1CCCC(C(F)(F)F)C1)c1ccco1 (stereo unspecified) | 89 | -11 | 1 | -7 | x | 7 | x | x
Cc1ccc(C)c(NC(=O)COC(=O)c2ccc3c(c2)OCCO3)c1 | 118 | -2 | 0 | -3 | x | -3 | x | x
C=CCNC(=O)c1onc(CS(=O)(=O)c2cc(C)cc(C)c2)c1C(=O)NCC=C | 100 | -4 | 9 | 3 | 0 | -6 | x | x
CCn1c2ccccc2c2cc(N)ccc21 | 99 | -1 | 7 | 1 | -2 | 9 | 96 | 96
SMILES | Yeast superoxide | LANA-H2A inh | Bcl-xL primary | MCL1-BIM inh | MEX-5 binding | GLD-1 RNA inh | CR mimetic CP | DHE fluor count
CCc1ccc(NC(=O)CSc2nnc(-c3ccccn3)n2C)cc1 | 65* | -1 | -2 | -7 | 0 | 3 | 89 | 91
CCN(CC)S(=O)(=O)c1ccc(N2CCCC2)c(NC(=O)Cc2cc(OC)c(OC)c(OC)c2)c1 | 102 | 4 | 3 | 0 | 2 | 5 | 108 | 102
CCOC(=O)c1c(NC(=O)COC(=O)c2cnccn2)sc(C)c1C | 97 | 1 | x | x | x | 6 | x | x
Cc1cccc(C(=O)NNC(=S)NC(=O)c2cccs2)c1 | 200 | -5 | 9 | 10 | -2 | -1 | x | x
CCOc1cc(CNCCO)cc(Br)c1OCc1cccs1 | 102 | 0 | -2 | 1 | -1 | -2 | x | x
O=C(NCc1ccco1)c1nn(-c2ccccc2)c(=O)c2ccccc12 | 62* | -1 | -1 | -1 | -1 | 4 | 90 | 107
O=C(NNC(=O)c1ccc(Cl)cc1Cl)Nc1ccccc1 | 63* | -8 | 4 | 6 | 1 | 4 | 99 | 89
O=C(NCC(=O)N1CCN(Cc2ccccc2)CC1)c1ccc(Br)o1 | 86 | 1 | -4 | -3 | 1 | 1 | x | x
Cc1ccc(CC(NC(=O)C2CCCCC2)C(=O)O)cc1 (stereo unspecified) | 106 | x | x | x | x | x | x | x
Cc1ccc(NC(=O)CSc2ccc(-c3ccccn3)nn2)cc1F | 113 | 0 | 0 | 3 | -2 | 2 | 110 | 98
CC1(C)c2ccccc2N(CC(N)=O)C12C=Cc1ccccc1O2 (stereo unspecified) | 115 | 0 | 0 | -2 | -1 | -6 | x | x
COC(=O)CCCC1=CC2=C(c3ccccc3)C(=O)C(C)(OC(=O)C3CCCC3)C(=O)C2=CN1CCCCO (stereo unspecified) | 104 | -2 | 28 | 29 | -1 | 22 | x | x
Cc1ccc(S(=O)(=O)N2CCCC2)cc1C(=O)O | 111 | 2 | 1 | 0 | -1 | -9 | 92 | 93
CN(CC(=O)OCC(=O)NCc1ccccc1)S(=O)(=O)c1ccc(Cl)cc1 | 113 | -1 | 1 | -5 | 1 | 0 | x | x
COc1ccc(-n2nc3c(c2NC(=O)C(C)Oc2ccccc2)CS(=O)(=O)C3)cc1 (stereo unspecified) | 54* | 1 | 3 | 8 | 1 | -7 | 117 | 114
CC(=O)CSc1nc2ccc(Nc3nc(N4CCOCC4)nc(N4CCOCC4)n3)cc2s1 | 60* | 3 | 3 | 8 | -1 | -1 | 101 | 103
